AMA1-RON2 inh: qHTS for Inhibitors of AMA1-RON; Towards Development of Antimalarial Drug Lead: Primary Screen. AlphaScreen AMA1-biotinylated RON2 peptide binding. Potency, µM (doses to about 58.2 µM), for inactives: at the top dose activity change, negative = inhibition, actives largely listed as inhibitors. hit rate 0.2% among 360,000;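 note: 0% = vehicle wells and -100% = peptide control; nearly all actives have a fitted effect of over 45% in size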
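AMA1 (3D7) with his tag at 25 nM final met compounds first, then biotinylated RON2 peptide at 25 nM; detection used donor plus acceptor beads, 10 µg/mL apiece, read by AlphaScreen after 30 min at room temperature.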
Pf growth 48h: Primary qHTS for delayed death inhibitors of the malarial parasite plastid, 48 hour incubation. P. falciparum luciferase growth in erythrocytes, 48 h. Potency, µM (series often up to 28.7 µM), without a hit: top-dose activity change, negative = inhibition, actives largely listed as inhibitors. hit rate 5.9% among 310,000. AID 504832, 2011; note: % is set by controls: 0 for no effect and ±100 for the full control effect
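A one-generation exposure of luciferase-tagged malaria parasites in RPMI 1640/Albumax erythrocyte culture, 37 C and 5% CO2. Inhibition is inferred from decreased luminescence after adding detection reagent.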
Pf growth 96h: Primary qHTS for delayed death inhibitors of the malarial parasite plastid, 96 hour incubation; P. falciparum luciferase reporter growth, 96 h; Potency, µM (titrated, usually from 28.7 µM), for inactives: at the highest dose activity change, negative = inhibition, actives largely listed as inhibitors; hit rate 6.9% among 320,000; AID 504834, 2011; note: % is set by controls: 0 for no effect and ±100 for the full control effect
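Erythrocytes infected with luciferase-expressing P. falciparum were dispensed at 2% hematocrit and 0.05% parasitemia (final), then incubated with compounds 96 hours at 37 C in 5% CO2. Luminescence after detection reagent addition reported growth.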
SARS PLpro yeast: qHTS of Yeast-based Assay for SARS-CoV PLP. S. cerevisiae expressing SARS-CoV PLpro, growth rescue. Potency, µM (highest dose often 32.9 µM), inactives show at the highest dose activity, positive = growth rescue, most hits filed as activators. hit rate 0.19% among 330,000; calls by dose curve; note: 0% is about no effect; nearly all actives have a fitted effect of over 55% in size
An asterisk follows results filed as active; i = inactive; ? = inconclusive; · = no result shown; [ ] = dose if it differs, or a comment. In the library only some 9.4% were active in any assay of this set; here they are far more common. Unless noted, calls come from the whole dose curve; as a rule, active = well fitted curve in the direction sought with a large enough effect; inconclusive = small, poorly fitted or top-dose-only effect, or another doubt; inactive = no such curve, though single readings can be large; an effect the other way counts as inactive or inconclusive. Potency is the fitted concentration of half-maximal effect.

SMILES | AMA1-RON2 inh | Pf growth 48h | Pf growth 96h | SARS PLpro yeast
Cc1oc(-c2cccc(F)c2)nc1CN1CCCCC1CCn1cccn1 (stereo not drawn) | 1% | 13µM* | 0% | -1%
CCOC(=O)N1CCC(N2CCN(Cc3ccc(F)c(F)c3)C(CCO)C2)CC1 (stereo not drawn) | -2% | 0% | 18% | 1%
O=C(NCc1ccc(Cl)cc1)C1CCN(S(=O)(=O)c2ccccc2)CC1 | -1% | 9% | -8% | 1%
COc1ccc(C2c3c(ncn(CCCO)c3=N)Oc3ccc4ccccc4c32)cc1OC (stereo not drawn) | -22% | 13µM* | 1.7µM* | 1%
O=C1C=C(O)C(n2cncn2)C(c2ccc(F)cc2)C1 (stereo not drawn) | 12% | i | -7% | -1%
COc1cccc(NC(=S)N2CCc3cc(OC)c(OC)cc3C2COc2ccc3c(C)cc(=O)oc3c2)c1 (stereo not drawn) | -12% | 5.2µM* | ? | 19%
Cc1ccc([N+](=O)[O-])cc1NC(=O)c1cccnc1 | -2% | -4% | 10µM* | -3%
Cc1cccc(C(=O)NCC(=O)OCC(=O)NCCNC(=O)COC(=O)CNC(=O)c2cccc(C)c2)c1 | -3% | -1% | 39% | -1%
CC(=O)c1ccc(NC(=O)C2CCCN(c3ncnc4c3nc3n4CCCCC3)C2)cc1 (stereo not drawn) | -3% | ? | 6.6µM* | -4%
COc1ccccc1N(C)S(=O)(=O)c1ccc(C(=O)Nc2nccs2)cc1 | 96% | 15µM* | ? | 1%
CN(C)CCCN=Cc1c(O)n(Cc2ccccc2)c(=O)c2ccccc12 | -10% | ? | · | -2%
CCOc1ccccc1OCCn1nnc2ccccc21 | -7% | 0% | 10µM* | -3%
COC(=O)c1cnn(-c2nc(OC)cc(OC)n2)c1C | -17% | 0% | 21% | 19%
O=C(Nc1ccc(F)cc1F)Nc1csc2ccccc12 | -14% | 4.7µM* | ? | -6%
Cc1ccc(NC(=O)CCNS(=O)(=O)c2ccc3[nH]c(=O)oc3c2)cc1F | 3% | ? | 54% | -4%
CN(CC(=O)Nc1ccccc1Cl)C(=O)c1ccc(-c2cccc(C(F)(F)F)c2)o1 | -10% | 2.1µM* | 0.41µM* | -2%
CCC(C)NC(=O)CN(c1ccc(OC)cc1)S(=O)(=O)c1ccc(NC(C)=O)cc1 (stereo not drawn) | 0% | ? | 6.6µM* | 5%
CCOc1cc2c(cc1OCC)-n1cccc1C(c1cccc(OCC)c1O)NC2 (stereo not drawn) | -24% | 15µM* | -20% | -2%
COc1ccc(N=Nc2ccc(O)c3ncccc23)cc1 | 56% | 0.59µM* | 0.52µM* | 2%
CSc1ccccc1NC(=O)c1ccc(N2CC3CC(C2)c2cccc(=O)n2C3)c(NC(=O)c2ccncc2)c1 (stereo not drawn) | -12% | 9.3µM* | ? | 3%
O=C(CNCC1CCCO1)Nc1ccc([N+](=O)[O-])cc1C(=O)Nc1ccccc1F (stereo not drawn) | 123% | ? | 5.9µM* | 4%
O=C1c2ccccc2C(c2nnnn2Cc2ccccc2)N1CCCn1ccnc1 (stereo not drawn) | -6% | · | · | ·
COc1ccccc1N1CCN(C(=O)c2cc3c(s2)CCC3)CC1 | 9% | · | 13µM* | 2%
COc1cccc2c(=O)c(C/C=C(/C)Cl)c(C)[nH]c12 | -8% | 0.74µM* | · | -8%
CCCCn1nnnc1C(CCSC)N1CCN(C/C=C/c2ccccc2)CC1 (stereo not drawn) | -15% | · | · | ·
SMILES | AMA1-RON2 inh | Pf growth 48h | Pf growth 96h | SARS PLpro yeast
COc1ccc(Nc2nc(N)c([N+](=O)[O-])c(NC3CCCCC3)n2)cc1 | -27% | ? | 10µM* | -3%
O=C(C[n+]1cc(-c2ccccc2)n2c1CCC2)Nc1nc(-c2ccccc2)cs1 | -4% | ? | ? | 18%
CCC(=O)Nc1c(S(=O)(=O)c2ccc(C)cc2)c2nc3ccccc3nc2n1C(C)c1ccccc1 (stereo not drawn) | 0% | ? | ? | -12%
O=C(CCCSc1nc2ccccc2[nH]1)NCc1ccc(Cl)cc1 | 0% | ? | 12µM* | 0%
O=c1c2ccccc2nc(-c2ccccc2)n1-c1nccs1 | -1% | 12% | 6% | 11%
CCOc1ccc(N(CC(=O)NCc2ccccc2Cl)S(=O)(=O)c2c(C)noc2C)cc1 | 10% | 13µM* | ? | 2%
O=C1CC(c2ccccc2)CC(O)=C1C=Nc1ccc(O)cc1 (stereo not drawn) | 4% | 19% | 13µM* | 0%
COc1ccc(N2C(=O)CC(NC34CC5CC(CC(C5)C3)C4)C2=O)c(OC)c1 (stereo not drawn) | 4% | -1% | · | -27%
O=C(COc1ccc(/C=N/NC(=O)c2ccncc2)cc1)Nc1ccccc1 | 55% | 20% | -10% | -11%
CCN(CC(=O)Nc1c(C(=O)OC)[nH]c2ccc(C)cc12)c1ccc2c(c1)OCO2 | ? | 13µM* | ? | 20%
C/C(=N\NC(=O)c1ccc(N)cc1)C1CC1 | 39% | 8% | 27% | -7%
COc1cccc(C(=O)C2CCCN(Cc3cccn3-c3ccccn3)C2)c1 (stereo not drawn) | 8% | -151% | -29% | -1%
Cc1ccc(Nc2nc(N3CCOCC3)nc(N3CCOCC3)n2)cc1 | 11% | ? | ? | -4%
COc1ccccc1NC(=O)c1nn(C)c(C(=O)Nc2ccccc2OC)c1[N+](=O)[O-] | 7% | -13% | 1% | 4%
O=C(O)CSc1c2c(nc3cc(C(=O)Nc4ccc(F)c(Cl)c4)ccc13)CCCC2 | 3% | 6% | 1µM* | -3%
O=C(CSc1nc(=O)n(CCN2CCOCC2)c2c1CCCC2)Nc1ccc([N+](=O)[O-])cc1 | 2% | 23% | 15% | -3%
O=C(C1CC1)N1CCCC(c2ccc(Cl)cc2)=N1 | -4% | 46% | -7% | -4%
COc1ccc2ccccc2c1CNCCc1ccccc1 | 2% | 10µM* | 4% | 4%
Cc1ccc(NC(=O)CCOc2ccccc2)cc1 | 9% | 85% | -13% | -1%
S=C(NCCNC(=S)Nc1ccccc1Cl)Nc1ccccc1Cl | 37% | 9.3µM* | 9.3µM* | 0%
CCOc1ccc(-c2nc(CSCC(=O)NC3CCCc4ccccc43)c(C)o2)cc1 (stereo not drawn) | -5% | · | 13µM* | 11%
CC(=O)NC(=S)Nc1ccc2oc(-c3cc(F)c(F)cc3Cl)nc2c1 | 10% | 171% | 176% | 1%
CC(C)Cn1cnc2c1c(=O)n(CC(=O)O)c(=O)n2Cc1ccccc1 | 14% | ? | ? | 3%
CCNC(=O)C1CN(S(=O)(=O)c2ccccc2)CCN1S(=O)(=O)c1ccccc1 (stereo not drawn) | -3% | 12% | 2.3µM* | -4%
Cc1cc(N/N=C/c2ccc(N(C)C)cc2)c2ccccc2n1 | 50% | 24% | 44% | -6%
COc1ccc(O)c(C(c2c(C)[nH][nH]c2=O)c2c(C)[nH][nH]c2=O)c1 | -16% | -2% | 17% | 0%
COc1ccc(C(=O)C2CCCN(Cc3cnc(N4CCCC4)s3)C2)cc1OC (stereo not drawn) | -3% | ? | ? | 0%
CC(=O)Nc1ccc(NC(=O)c2cc(-c3cc(C)c(C)cc3O)n[nH]2)cc1 | 26% | 1µM* | ? | 2%

Assay outcomes deposited in PubChem BioAssay by National Center for Advancing Translational Sciences (NCATS).
